“And” between values parts separate entries of the source, which are not always exact repeats. Equal entries are not always repeated. Records with an inconclusive call do not appear. A call without a number means that no potency is given here. The source made the active and inactive calls. Unless noted, calls follow the shape of the dose curve; as a rule, active = well fitted curve in the direction sought with a large enough effect; inconclusive = small, poorly fitted or top-dose-only effect, or another doubt; inactive = no such curve, though single readings can be large; an effect the other way counts as inactive or inconclusive. Where a SMILES comes first, the peptide text is derived from it. [ ]: non-standard residue; d: D form. pGlu = O=C1CC[C@@H](C(=O)O)N1
Experiments:
[1] = Primary qHTS for inhibitors of La Crosse Virus (LACV) - induced cell death in SH-SY5Y cells (AID 1508616);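 also: top concentration of the series differs between compounds; higher means more rescue of cells from virus-induced death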
Outline: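 SH-SY5Y, 6000 cells/well; cpd via pin tool in DMSO; LACV 0.01 MOI; 6 d 37C 5% CO2; ATPLite, 5 min RT; luminescence normalized to ±virus DMSO controls.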

[2] = target: Calcium and integrin-binding protein 1 (Homo sapiens) (UniProt Q99828); experiment: Primary qHTS for Identification of Calcium Integrin Binding Protein 1 (CIB1) Competitor (AID 1508620); also: potency is read from the fitted curve at half-maximal effect
Sequence of Calcium and integrin-binding protein 1 (Homo sapiens) (Q99828 whole entry, looked up): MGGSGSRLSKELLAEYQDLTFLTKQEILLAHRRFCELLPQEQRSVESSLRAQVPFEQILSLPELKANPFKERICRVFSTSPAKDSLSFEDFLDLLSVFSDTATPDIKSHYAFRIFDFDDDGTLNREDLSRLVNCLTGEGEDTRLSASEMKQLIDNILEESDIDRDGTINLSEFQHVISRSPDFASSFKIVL
Outline: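 CIB1-GST (1 uM final) and compound incubated 15 min at room temperature before adding FITC-alphaIIb peptide tracer (100 nM final). Competition for binding read by fluorescence polarization (ex 480, em 540) after another 15 min at room temperature.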

[3] = Primary qHTS for small molecule stabilizers of the endoplasmic reticulum resident proteome: Secreted ER Calcium Modulated Protein (SERCaMP) assay (AID 1508630)
Outline: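 The SH-SY5Y reporter protocol was run at 3 concentrations up to 38.3 uM (primary) or 11 concentrations (follow-up): 16 h compound, 100 nM thapsigargin for 4 h, then extracellular luciferase luminescence.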

[4] = A High-Content qHTS Against Drug Library for the Identification of Small Molecules that Inhibit DYT1 Early Onset Primary Dystonia-Associated Cell Pathology (AID 1645839; calls by dose curve; also: potency is read from the fitted curve at half-maximal effect)
Outline: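 High-content imaging quantified EGFP-TorsinA mislocalization in HEK293-derived cells inducibly expressing DYT1 mutant torsinA, after 48 h exposure to compound given together with tetracycline induction. Cell count served as a toxicity channel alongside %pathology.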

[5] = target: Cytochrome P450 2D6 (Homo sapiens) (UniProt P10635); experiment: Cytochrome P450 family 2 subfamily D member 6 (CYP2D6) small molecule antagonists: luciferase biochemical (cell-free) qHTS assay (AID 1645840; active = well fitted curve in the direction sought with a large enough effect in the repeat runs; an effect the other way counts as inactive or inconclusive; also: nearly all actives have a fitted effect of over 55% in size; also: potency is read from the fitted curve at half-maximal effect)
Sequence of Cytochrome P450 2D6 (Homo sapiens) (P10635 whole entry, looked up): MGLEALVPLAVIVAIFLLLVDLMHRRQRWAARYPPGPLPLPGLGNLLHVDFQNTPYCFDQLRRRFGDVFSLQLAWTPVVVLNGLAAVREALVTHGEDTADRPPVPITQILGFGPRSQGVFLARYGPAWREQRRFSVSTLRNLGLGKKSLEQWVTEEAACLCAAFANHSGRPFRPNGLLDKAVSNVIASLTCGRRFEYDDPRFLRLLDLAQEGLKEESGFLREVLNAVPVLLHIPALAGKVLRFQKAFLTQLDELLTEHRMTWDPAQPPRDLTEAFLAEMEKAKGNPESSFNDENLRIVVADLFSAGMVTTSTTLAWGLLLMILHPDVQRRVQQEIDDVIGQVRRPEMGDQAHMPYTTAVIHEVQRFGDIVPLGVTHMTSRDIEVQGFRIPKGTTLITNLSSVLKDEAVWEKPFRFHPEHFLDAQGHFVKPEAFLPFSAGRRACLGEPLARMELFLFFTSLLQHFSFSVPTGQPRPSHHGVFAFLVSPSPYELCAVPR
Outline: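 P450-Glo CYP2D6 system: proluciferin substrate converted by enzyme to luciferin, read by luminescence proportional to activity. Enzyme-substrate mix with compound 10 min at room temperature, then NADPH regeneration 1 h before detection reagent.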

[6] = target: Cytochrome P450 2C9 (Homo sapiens) (UniProt P11712); experiment: Cytochrome P450 family 2 subfamily C member 9 (CYP2C9) small molecule antagonists: luciferase biochemical (cell-free) qHTS assay (AID 1645842; active = well fitted curve in the direction sought with a large enough effect in the repeat runs; an effect the other way counts as inactive or inconclusive; also: nearly all actives have a fitted effect of over 55% in size; also: potency is read from the fitted curve at half-maximal effect)
Sequence of Cytochrome P450 2C9 (Homo sapiens) (P11712 whole entry, looked up): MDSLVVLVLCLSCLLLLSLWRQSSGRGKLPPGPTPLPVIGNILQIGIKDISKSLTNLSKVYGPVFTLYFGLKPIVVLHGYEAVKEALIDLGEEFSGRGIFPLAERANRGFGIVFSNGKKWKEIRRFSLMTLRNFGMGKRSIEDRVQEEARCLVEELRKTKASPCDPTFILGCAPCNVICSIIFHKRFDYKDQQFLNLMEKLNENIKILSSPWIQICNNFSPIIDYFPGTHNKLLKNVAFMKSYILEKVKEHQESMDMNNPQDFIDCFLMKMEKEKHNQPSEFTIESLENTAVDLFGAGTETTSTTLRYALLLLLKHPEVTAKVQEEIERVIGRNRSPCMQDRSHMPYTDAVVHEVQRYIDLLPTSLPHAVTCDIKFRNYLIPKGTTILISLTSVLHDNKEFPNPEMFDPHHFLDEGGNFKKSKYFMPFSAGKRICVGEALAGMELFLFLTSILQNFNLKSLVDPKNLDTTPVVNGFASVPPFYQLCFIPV
Outline: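 P450-Glo CYP2C9 system: proluciferin substrate with enzyme in mix containing 0.4% BSA, 10 min at room temperature, then NADPH regeneration solution added and incubated 1 h at 37C. Detection reagent stopped reaction; luminescence read after 20 min as RLU.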

[7] = Primary qHTS for inhibitors of nuclear receptor binding SET domain protein 2 (NSD2) in an isogenic RCH-ACV NSD2 p.E1099K mutant (9B) (AID 1645876); also: nearly all actives have a fitted effect of over 70% in size; also: potency is read from the fitted curve at half-maximal effect
[8] = Primary qHTS for inhibitors of nuclear receptor binding SET domain protein 2 (NSD2) in an RCH-ACV wild type WT cells (2C) (AID 1645877); also: nearly all actives have a fitted effect of over 70% in size; also: potency is read from the fitted curve at half-maximal effect
[9] = target: Cytochrome P450 3A4 (Homo sapiens) (UniProt P08684); experiment: Cytochrome P450 family 3 subfamily A member 4 (CYP3A4) small molecule antagonists: luciferase qHTS assay (AID 1645841; active = well fitted curve in the direction sought with a large enough effect in the repeat runs; an effect the other way counts as inactive or inconclusive; also: nearly all actives have a fitted effect of over 45% in size; also: potency is read from the fitted curve at half-maximal effect)
Sequence of Cytochrome P450 3A4 (Homo sapiens) (P08684 whole entry, looked up): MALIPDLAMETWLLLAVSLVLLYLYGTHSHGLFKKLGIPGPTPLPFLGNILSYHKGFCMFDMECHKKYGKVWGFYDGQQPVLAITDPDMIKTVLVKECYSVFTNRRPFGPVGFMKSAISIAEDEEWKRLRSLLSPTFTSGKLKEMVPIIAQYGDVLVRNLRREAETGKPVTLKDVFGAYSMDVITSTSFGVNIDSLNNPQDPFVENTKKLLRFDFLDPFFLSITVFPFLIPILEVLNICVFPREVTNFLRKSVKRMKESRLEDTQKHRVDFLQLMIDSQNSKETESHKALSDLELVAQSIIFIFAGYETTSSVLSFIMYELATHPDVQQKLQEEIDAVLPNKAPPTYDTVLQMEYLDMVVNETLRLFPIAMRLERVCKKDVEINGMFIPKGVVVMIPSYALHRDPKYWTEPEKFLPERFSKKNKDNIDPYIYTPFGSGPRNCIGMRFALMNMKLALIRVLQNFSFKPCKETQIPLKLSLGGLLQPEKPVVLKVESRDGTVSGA
Outline: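 Luminescent CYP3A4 activity readout: compounds plus enzyme-substrate mix 10 min at room temperature, reaction started with NADPH regenerating system for 1 h, stopped with detection reagent, read after 20 min. Ketoconazole served as control.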

[10] = target: Rap guanine nucleotide exchange factor 3 (Homo sapiens) (UniProt O95398); experiment: Confirmatory qHTS for antagonist of cAMP-regulated guanine nucleotide exchange factor 3 (EPAC1) (AID 1645880); also: nearly all actives have a fitted effect of over 55% in size
Sequence of Rap guanine nucleotide exchange factor 3 (Homo sapiens) (O95398 whole entry, looked up): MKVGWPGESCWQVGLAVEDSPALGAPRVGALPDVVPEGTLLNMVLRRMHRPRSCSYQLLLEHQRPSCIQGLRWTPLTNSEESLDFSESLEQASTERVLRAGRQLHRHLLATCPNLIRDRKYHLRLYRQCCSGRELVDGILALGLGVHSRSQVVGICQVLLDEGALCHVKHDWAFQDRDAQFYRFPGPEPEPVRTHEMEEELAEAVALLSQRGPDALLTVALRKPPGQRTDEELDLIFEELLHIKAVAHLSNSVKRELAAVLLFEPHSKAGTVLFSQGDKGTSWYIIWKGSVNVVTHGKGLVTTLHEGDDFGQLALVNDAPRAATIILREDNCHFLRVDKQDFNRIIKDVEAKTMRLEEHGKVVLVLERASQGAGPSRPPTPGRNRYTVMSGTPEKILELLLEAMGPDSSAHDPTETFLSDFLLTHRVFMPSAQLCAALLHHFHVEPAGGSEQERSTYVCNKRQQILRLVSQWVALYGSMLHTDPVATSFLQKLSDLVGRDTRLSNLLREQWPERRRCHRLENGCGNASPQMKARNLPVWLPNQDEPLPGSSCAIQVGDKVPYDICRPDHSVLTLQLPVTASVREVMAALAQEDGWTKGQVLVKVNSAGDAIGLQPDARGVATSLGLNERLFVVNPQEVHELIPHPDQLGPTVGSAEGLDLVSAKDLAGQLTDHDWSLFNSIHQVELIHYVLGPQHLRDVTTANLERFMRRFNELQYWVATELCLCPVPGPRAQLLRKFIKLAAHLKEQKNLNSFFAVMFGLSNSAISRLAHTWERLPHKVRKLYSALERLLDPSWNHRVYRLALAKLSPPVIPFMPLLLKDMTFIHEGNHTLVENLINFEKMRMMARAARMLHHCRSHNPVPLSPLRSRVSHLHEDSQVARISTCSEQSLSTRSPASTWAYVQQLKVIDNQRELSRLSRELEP
Outline: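 Released BODIPY-GDP fluoresces less than Rap1-bound BODIPY-GDP; the signal is followed at 480/540 nm at 5-min intervals over 30 min, after 5 min at room temperature. Reactions contain 100 nM EPAC1, 250 nM RAP1B-BODIPY-GDP and 50 uM GDP; results are normalized to ATA and DMSO.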

[11] = target: Rap guanine nucleotide exchange factor 3 (Homo sapiens) (UniProt O95398); experiment: Confirmatory qHTS for agonist of cAMP-regulated guanine nucleotide exchange factor 3 (EPAC1) (AID 1645881); also: potency is read from the fitted curve at half-maximal effect; nearly all actives have a fitted effect of over 75% in size
[12] = target: Rap guanine nucleotide exchange factor 4 (Homo sapiens) (UniProt Q8WZA2); experiment: Confirmatory qHTS for agonist of cAMP-regulated guanine nucleotide exchange factor 4 (EPAC2) (AID 1645884);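 also: nucleotide exchange releases bodipy-GDP from Rap1 and this lowers its fluorescence; potency is read from the fitted curve at half-maximal effect; nearly all actives have a fitted effect of over 65% in size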
Sequence of Rap guanine nucleotide exchange factor 4 (Homo sapiens) (Q8WZA2 whole entry, looked up): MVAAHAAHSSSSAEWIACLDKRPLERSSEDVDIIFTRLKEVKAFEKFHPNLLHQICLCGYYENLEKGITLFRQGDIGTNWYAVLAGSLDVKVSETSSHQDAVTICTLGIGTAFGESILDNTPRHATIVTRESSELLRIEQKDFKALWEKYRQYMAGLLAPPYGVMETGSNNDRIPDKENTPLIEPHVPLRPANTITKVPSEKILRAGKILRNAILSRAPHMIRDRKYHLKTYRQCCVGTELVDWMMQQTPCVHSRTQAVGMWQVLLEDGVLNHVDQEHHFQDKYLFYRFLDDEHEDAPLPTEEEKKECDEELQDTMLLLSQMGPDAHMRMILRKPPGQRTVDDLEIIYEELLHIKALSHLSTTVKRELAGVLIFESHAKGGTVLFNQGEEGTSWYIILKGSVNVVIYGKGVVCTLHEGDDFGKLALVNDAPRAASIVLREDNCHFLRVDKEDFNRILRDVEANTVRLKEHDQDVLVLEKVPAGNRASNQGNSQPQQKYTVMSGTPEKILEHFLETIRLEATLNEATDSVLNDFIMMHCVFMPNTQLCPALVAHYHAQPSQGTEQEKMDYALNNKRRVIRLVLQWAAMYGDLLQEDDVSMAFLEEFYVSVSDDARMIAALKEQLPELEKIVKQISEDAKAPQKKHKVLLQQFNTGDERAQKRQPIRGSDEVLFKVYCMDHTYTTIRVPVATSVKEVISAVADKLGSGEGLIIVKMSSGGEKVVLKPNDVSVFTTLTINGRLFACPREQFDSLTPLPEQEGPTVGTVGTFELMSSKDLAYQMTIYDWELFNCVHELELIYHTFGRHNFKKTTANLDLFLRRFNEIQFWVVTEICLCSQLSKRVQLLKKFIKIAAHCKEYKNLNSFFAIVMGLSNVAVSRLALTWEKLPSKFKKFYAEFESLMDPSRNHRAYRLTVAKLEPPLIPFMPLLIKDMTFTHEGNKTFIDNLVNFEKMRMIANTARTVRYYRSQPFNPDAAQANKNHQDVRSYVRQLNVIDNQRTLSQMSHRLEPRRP

[13] = target: Rap guanine nucleotide exchange factor 4 (Homo sapiens) (UniProt Q8WZA2); experiment: Confirmatory qHTS for antagonist of cAMP-regulated guanine nucleotide exchange factor 4 (EPAC2) (AID 1645885); also: nearly all actives have a fitted effect of over 25% in size

Compound	outcome [1]	Potency [2]	Potency [3]	Potency [4]	Potency [5]	Potency [6]	Potency [7]	Potency [8]	Potency [9]	Potency [10]	Potency [11]	Potency [12]	Potency [13]
O=C(O)c1[nH]n(-c2ccc(S(=O)(=O)O)cc2)c(=O)c1N=Nc1ccc(S(=O)(=O)O)cc1	inactive	inactive	inactive	inactive	inactive	inactive	inactive	inactive					
CC(C)C(=O)OCc1cccc(OC(=O)[C@@H]2N3C(=O)[C@@H](NC(=O)Cc4ccccc4)[C@H]3SC2(C)C)c1	inactive	inactive	inactive	inactive	inactive		inactive	inactive					
CC(=O)Nc1ccc(S(=O)(=O)Nc2cc(C)on2)cc1	inactive	inactive	inactive	inactive	inactive	inactive	inactive	inactive					
OC1(c2ccccc2)CCNCC1	inactive	inactive	inactive	inactive	27.5 µM (active)	inactive	inactive	inactive					
COc1cc2c(cc1OC)C(=O)CC2	inactive	inactive	inactive	inactive	inactive	inactive		inactive					
Nc1c[n+](N2CCOCC2)no1	inactive	inactive	inactive	inactive	inactive		inactive	inactive					
CCCCCC(=O)O[C@]1(C(C)=O)CC[C@H]2[C@@H]3CCC4=CC(=O)CC[C@]4(C)[C@H]3CC[C@@]21C	inactive	inactive	inactive	inactive	13.8 µM (active)	4.9 µM (active)		10.6 µM (active)					
O=C1Nc2cc(Cl)ccc2Oc2ccccc21	inactive	inactive	inactive	inactive	inactive		inactive	inactive					
Cc1c(F)cc2c(=O)c(C(=O)O)cn3c2c1CCC3C (centres undefined)	inactive	inactive	inactive	inactive	inactive		inactive	inactive					
CCN1CCCC1CN (centres undefined)	inactive	inactive	inactive	inactive	inactive		inactive	inactive					
C#CC(C)(CC)OC(=O)c1ccccc1C(=O)O (centres undefined)	inactive	inactive	inactive	inactive	inactive	inactive	inactive	inactive					
Nc1c(I)cc(I)c(C(=O)N(CCC(=O)O)c2ccccc2)c1I	inactive	inactive	inactive	inactive	inactive		inactive	inactive					
COC(=O)/C=C(/C)N	inactive	inactive	inactive	inactive	inactive		inactive	inactive					
C[N+]1(CC2COC(c3ccccc3)(c3ccccc3)O2)CCCCC1 (centres undefined)	inactive	inactive	inactive	inactive	1.51 µM (active)	inactive		2.59 µM (active)					
OC1(c2ccc(Cl)c(C(F)(F)F)c2)CCN(CCCC(c2ccc(F)cc2)c2ccc(F)cc2)CC1	inactive	inactive	inactive	4.47 µM (active)	1.23 µM (active)	15.5 µM (active)	4.22 µM (active) and 3.25 µM (active)	4.73 µM (active) and 4.59 µM (active)					
CCNC(=O)[C@@H]1CCCN1C(=O)[C@H](CCCN=C(N)N)NC(=O)[C@H](CC(C)C)NC(=O)CNC(=O)[C@H](Cc1ccc(O)cc1)NC(=O)[C@H](CO)NC(=O)[C@H](Cc1c[nH]c2ccccc12)NC(=O)[C@H](Cc1cnc[nH]1)NC(=O)[C@@H]1CCC(=O)N1 ([pGlu]HWSYGLRP-NHEt)	inactive	inactive	inactive	inactive	inactive	inactive		inactive					
C[C@@H]1CCC[C@H](C)N1CCCC(O)(c1ccccc1)c1ccccn1 (some centres undefined)	inactive	inactive	inactive	inactive	0.871 µM (active)		inactive	inactive					
COC(=O)c1ccc(NC(C)=O)cc1OC	inactive	inactive	inactive	inactive	inactive	inactive	inactive	inactive					
CN1N=C(C(N)=O)CCC1=O	inactive	inactive	inactive	inactive	inactive	inactive	inactive	inactive					
O=c1[nH]c2ccccc2c(=O)n1CCCl	inactive	inactive	inactive	inactive	inactive	inactive	inactive	inactive					
CCC(C(=O)NC(=O)NC(C)=O)c1ccccc1 (centres undefined)	inactive	inactive	inactive	inactive	inactive		inactive	inactive					
N#Cc1cc(NC(=O)C(=O)O)c(Cl)c(NC(=O)C(=O)O)c1	inactive	inactive	inactive	inactive	inactive		inactive	inactive					
Cn1c(=O)c2c(ncn2CC(=O)O)n(C)c1=O	inactive	inactive	inactive	inactive	inactive	inactive	inactive	inactive					
Clc1ccc2c(c1)Nc1ccccc1S2	inactive	inactive	inactive	inactive	inactive		inactive	inactive					
O=S(=O)(O)c1ccc2nc(-c3ccccc3)[nH]c2c1	inactive	inactive	inactive	inactive	9.77 µM (active)		inactive	inactive					

Compound	outcome [1]	Potency [2]	Potency [3]	Potency [4]	Potency [5]	Potency [6]	Potency [7]	Potency [8]	Potency [9]	Potency [10]	Potency [11]	Potency [12]	Potency [13]
Oc1ccccc1-c1nnco1	inactive	inactive	inactive	inactive	inactive	inactive	inactive	inactive					
O=C1NC(c2ccccc2)(c2ccccc2)C(=O)N1COP(=O)(O)O	inactive	inactive	inactive	inactive	inactive		inactive	inactive					
CC1CCCCN1CCCOC(=O)c1ccc(OC2CCCCC2)cc1 (centres undefined)	inactive	inactive	inactive		11 µM (active)								
Nc1ccc2cc3ccc(N)cc3nc2c1	inactive	2.24 µM (active)	inactive		inactive	inactive	2.37 µM (active)	1.68 µM (active)	4.36 µM (active)	inactive	17.7 µM (active)	22.3 µM (active)	inactive
CC(=O)OCC[N+](C)(C)C	inactive	inactive	inactive	inactive		inactive	inactive	inactive					
CCCCC(=O)OCC(=O)[C@H]1[C@H](C)C[C@H]2[C@@H]3C[C@H](F)C4=CC(=O)C=C[C@]4(C)[C@@]3(F)[C@@H](O)C[C@@]21C	inactive	inactive	inactive	inactive				0.0033 µM (active)					
C=CC[N+]1([C@H]2C[C@H]3[C@@H]4CC[C@H]5C[C@H](OC(C)=O)[C@@H](N6CCCCC6)C[C@]5(C)[C@H]4CC[C@]3(C)[C@H]2OC(=O)CC)CCCCC1	inactive	inactive	inactive	inactive		inactive	inactive	inactive					
O=C(OCC(COC(=O)c1cccnc1)(COC(=O)c1cccnc1)COC(=O)c1cccnc1)c1cccnc1	inactive	inactive	inactive	inactive			inactive	inactive					
CCN1CCN(c2cc(-c3ccc(F)cc3)c3c(n2)CCCCCC3)CC1	inactive	inactive	inactive	inactive		inactive	inactive	inactive					
CNC(=O)c1cnn(-c2nc(N)c3ncn([C@@H]4O[C@H](CO)[C@@H](O)[C@H]4O)c3n2)c1	inactive	inactive	inactive	inactive		inactive							
CC(CCc1ccc2c(c1)OCO2)NN (centres undefined)	inactive	inactive	inactive	inactive		15.5 µM (active)	inactive	inactive					
C[C@@]12CCC[C@H]1[C@@H]1CC[C@H]3C[C@@H](O)CC[C@]3(C)[C@H]1CC2	inactive	inactive	inactive	inactive		22.9 µM (active)	inactive	inactive					
OCc1cccnc1	inactive	inactive	inactive	inactive		inactive	inactive	inactive	inactive				
CCOC(=O)C(=O)CCc1ccccc1	inactive	inactive	inactive	inactive			inactive	inactive					
Cc1cccc(OCC(O)CNC(C)(C)C)c1C (centres undefined)	inactive	inactive	inactive	inactive		inactive	inactive	inactive					
CC(=O)/C=C/C=C1/C2CCC(C2)C1(C)C (centres undefined)	inactive	inactive	inactive	inactive			inactive	inactive					
COc1ccccc1N1CCN(CC(O)COc2cc(OC)c(OC)c(OC)c2)CC1 (centres undefined)	inactive	inactive	inactive	inactive		inactive	inactive	inactive					
CCOC(=O)NNc1nncc2ccccc12	inactive	inactive	inactive	inactive		inactive	inactive	inactive					
CCC(=O)O[C@]1(C(=O)COC)[C@@H](C)C[C@H]2[C@@H]3CCC4=CC(=O)C=C[C@]4(C)C3(F)[C@@H](O)C[C@@]21C (some centres undefined)	inactive	inactive	inactive	inactive		24.5 µM (active)		0.0033 µM (active)					
O=C(O)c1cn(C2CC2)c2cc(Cl)c(F)cc2c1=O	inactive	inactive	inactive	inactive		inactive	inactive	inactive					
CC(=O)OC/C=C(C)/C=C/C=C(C)/C=C/C1=C(C)CCCC1(C)C	inactive	inactive	inactive	inactive		15.5 µM (active)							
O=C(O)/C=C(\CC(=O)O)C(=O)O	inactive	inactive	inactive	inactive		inactive		inactive					
NC(=O)NC1N=C([O][Al])NC1=O (centres undefined)	inactive	inactive	inactive	inactive		inactive	inactive	inactive	5.49 µM (active)				
CCCC(=O)O[C@]1(C(=O)CCl)[C@@H](C)C[C@H]2[C@@H]3CCC4=CC(=O)C=C[C@]4(C)[C@@]3(F)C(=O)C[C@@]21C	inactive	inactive	inactive	inactive				0.0007 µM (active)					

Source: PubChem BioAssay (NCATS)
